# Reference: PubChem BioAssay
# The source made the active and inactive calls.
# Columns and labels:
# [1] = tested on: PRMT1 (protein arginine N-methyltransferase 1); experiment: PRMT1 binders on small-molecule microarrays, primary screen, biochemical, small-molecule microarray, 635 nm fluorescence (AID 1088); conditions: small-molecule microarray binding, higher = more signal;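 also: binding of Prmt1 protein to compounds spotted on small-molecule microarray slides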
# [2] = yeast growth modulation, basal conditions, primary screen, YJM789 clinical isolate, OD600, 24 h (AID 1089);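 also: growth of clinical yeast isolate S. cerevisiae YJM 789 seeded 1000 cells per well; test concentration not given here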; conditions: S. cerevisiae YJM789 growth, higher = more signal, called active from +8 up or from −8 down
# [3] = fission yeast growth modulation, primary screen, strain 972, OD600, 24 h, no modulator (AID 1090);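 also: basal condition with compound alone and no growth modifier present; test concentration not given here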; conditions: S. pombe 972 growth, higher = more signal, called active from +8 up or from −8 down
# [4] = S. cerevisiae growth modulation with rapamycin, primary screen, strain BY4716, OD600, 96 h (AID 1091); conditions: higher = more signal, called active from +8 up or from −8 down; also: test concentration not given here
# [5] = target: Torsin-1A-interacting protein 2 (Homo sapiens) (UniProt Q8NFQ8); experiment: LULL1 binders on small-molecule microarray, primary screen, cell lysate, human LULL1 lysate, 635/667 nm fluorescence (AID 1092); conditions: hLULL1 lysate binding, 635 nm fluorescence, higher = more signal;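 also: probe is lysate of COS7 cells overexpressing human LULL1; score merges per-feature 667 nm fluorescence with signal-to-noise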
# Torsin-1A-interacting protein 2 (Homo sapiens), sequence (Q8NFQ8 whole entry, looked up): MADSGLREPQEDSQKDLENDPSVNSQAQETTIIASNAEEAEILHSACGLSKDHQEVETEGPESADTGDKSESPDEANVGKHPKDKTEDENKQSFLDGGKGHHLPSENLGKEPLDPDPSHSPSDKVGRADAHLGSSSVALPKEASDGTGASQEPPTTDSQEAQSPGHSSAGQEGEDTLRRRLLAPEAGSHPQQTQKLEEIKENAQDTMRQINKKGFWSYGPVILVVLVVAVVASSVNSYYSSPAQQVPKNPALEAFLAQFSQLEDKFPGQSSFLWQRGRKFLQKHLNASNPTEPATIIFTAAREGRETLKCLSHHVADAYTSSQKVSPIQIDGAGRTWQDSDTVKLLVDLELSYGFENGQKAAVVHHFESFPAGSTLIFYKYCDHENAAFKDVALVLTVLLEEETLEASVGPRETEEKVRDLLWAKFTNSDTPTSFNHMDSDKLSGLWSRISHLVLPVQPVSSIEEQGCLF
# [6] = E. coli growth modulation, two-sided OD650, primary screen, E. coli filamentation project, strain DRC41, 24 h (AID 1093); conditions: OD650, 24 h, higher = more signal, called active from +8 up or from −8 down;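 also: MC1000 strain lacking acrAB efflux and sulA so SOS filamentation is blocked; test concentration not given here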
# [7] = small-molecule microarray binders of probe aLefty2, primary screen, biochemical, biotinylated probe, 635/667 nm fluorescence (AID 1094); conditions: higher = more signal;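 also: score merges spot fluorescence near 667 nm with spot signal-to-noise ratio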
# [8] = tested on: Noggin (protein binding on small-molecule microarray); experiment: Noggin binders on small-molecule microarray, primary screen, biochemical, 635/667 nm fluorescence (AID 1095); conditions: 635 nm fluorescence, higher = more signal;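 also: score merges 667 nm feature fluorescence with signal to noise over triplicate slides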
# [9] = target: Neurogenic locus notch homolog protein 3 (Homo sapiens) (UniProt Q9UM47); experiment: NOTCH3 binders on small-molecule microarray, primary screen, biochemical, 635/667 nm fluorescence (AID 1096); conditions: NOTCH3 binding, 635 nm fluorescence, higher = more signal
# Neurogenic locus notch homolog protein 3 (Homo sapiens), sequence (Q9UM47 whole entry, looked up): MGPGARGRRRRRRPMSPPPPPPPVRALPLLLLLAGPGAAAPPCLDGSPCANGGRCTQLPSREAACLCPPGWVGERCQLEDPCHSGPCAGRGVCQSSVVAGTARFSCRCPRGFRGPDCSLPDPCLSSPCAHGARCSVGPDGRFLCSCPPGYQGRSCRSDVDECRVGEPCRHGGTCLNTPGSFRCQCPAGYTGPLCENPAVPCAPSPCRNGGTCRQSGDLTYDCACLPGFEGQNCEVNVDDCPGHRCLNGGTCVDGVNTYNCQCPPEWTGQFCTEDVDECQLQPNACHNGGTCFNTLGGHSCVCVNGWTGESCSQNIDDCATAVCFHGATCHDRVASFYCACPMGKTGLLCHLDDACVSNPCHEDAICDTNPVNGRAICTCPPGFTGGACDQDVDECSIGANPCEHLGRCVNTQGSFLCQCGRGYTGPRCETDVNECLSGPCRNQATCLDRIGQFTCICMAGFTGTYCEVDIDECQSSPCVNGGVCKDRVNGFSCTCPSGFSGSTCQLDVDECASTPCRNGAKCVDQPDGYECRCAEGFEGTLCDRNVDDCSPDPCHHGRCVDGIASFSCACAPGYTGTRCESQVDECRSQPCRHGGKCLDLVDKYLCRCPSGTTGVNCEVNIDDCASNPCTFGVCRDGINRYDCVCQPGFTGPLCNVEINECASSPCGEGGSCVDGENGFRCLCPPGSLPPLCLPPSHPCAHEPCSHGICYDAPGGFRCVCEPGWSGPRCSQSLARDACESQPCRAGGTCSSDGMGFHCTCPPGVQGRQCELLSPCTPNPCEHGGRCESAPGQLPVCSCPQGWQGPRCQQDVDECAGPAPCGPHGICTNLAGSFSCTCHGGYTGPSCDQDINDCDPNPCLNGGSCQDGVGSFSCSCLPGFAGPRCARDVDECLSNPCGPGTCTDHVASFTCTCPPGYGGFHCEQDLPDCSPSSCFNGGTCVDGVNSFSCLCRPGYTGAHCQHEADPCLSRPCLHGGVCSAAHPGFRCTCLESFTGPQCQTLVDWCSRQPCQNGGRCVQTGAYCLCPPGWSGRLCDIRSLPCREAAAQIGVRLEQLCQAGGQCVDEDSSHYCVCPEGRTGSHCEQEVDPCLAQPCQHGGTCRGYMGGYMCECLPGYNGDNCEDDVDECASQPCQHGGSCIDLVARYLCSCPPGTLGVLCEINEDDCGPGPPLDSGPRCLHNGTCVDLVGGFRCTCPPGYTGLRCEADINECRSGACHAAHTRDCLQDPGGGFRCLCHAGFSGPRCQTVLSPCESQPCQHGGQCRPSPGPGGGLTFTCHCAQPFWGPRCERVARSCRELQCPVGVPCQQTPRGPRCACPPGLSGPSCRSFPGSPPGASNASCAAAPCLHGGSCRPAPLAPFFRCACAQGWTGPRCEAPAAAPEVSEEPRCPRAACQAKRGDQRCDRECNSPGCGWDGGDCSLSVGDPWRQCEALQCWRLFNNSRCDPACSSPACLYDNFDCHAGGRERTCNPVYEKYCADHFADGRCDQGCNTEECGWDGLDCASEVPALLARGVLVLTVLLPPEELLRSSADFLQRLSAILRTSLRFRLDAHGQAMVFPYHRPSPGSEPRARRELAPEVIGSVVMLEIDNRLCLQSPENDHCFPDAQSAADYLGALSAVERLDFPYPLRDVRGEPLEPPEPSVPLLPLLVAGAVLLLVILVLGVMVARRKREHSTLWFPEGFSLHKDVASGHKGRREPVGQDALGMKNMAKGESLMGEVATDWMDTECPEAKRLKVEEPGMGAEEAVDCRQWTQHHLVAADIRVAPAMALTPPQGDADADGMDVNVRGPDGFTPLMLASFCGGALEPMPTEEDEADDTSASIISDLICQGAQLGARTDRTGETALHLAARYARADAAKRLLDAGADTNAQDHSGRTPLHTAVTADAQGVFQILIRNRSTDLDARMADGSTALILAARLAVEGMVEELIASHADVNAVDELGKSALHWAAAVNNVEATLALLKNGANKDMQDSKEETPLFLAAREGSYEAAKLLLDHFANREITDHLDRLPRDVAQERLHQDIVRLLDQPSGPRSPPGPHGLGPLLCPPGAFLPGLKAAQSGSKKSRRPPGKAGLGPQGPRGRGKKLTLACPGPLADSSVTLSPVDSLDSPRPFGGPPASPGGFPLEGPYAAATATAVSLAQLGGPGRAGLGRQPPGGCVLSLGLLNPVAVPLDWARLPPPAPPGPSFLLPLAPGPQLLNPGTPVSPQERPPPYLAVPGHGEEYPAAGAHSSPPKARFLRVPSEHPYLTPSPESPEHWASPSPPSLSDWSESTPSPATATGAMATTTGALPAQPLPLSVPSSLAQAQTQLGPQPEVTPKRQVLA
# [10] = small-molecule microarray binders of probe aEGFR, primary screen, biochemical, biotinylated probe, 635/667 nm fluorescence (AID 1097); conditions: higher = more signal;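 also: probe is a biotinylated anti-EGFR antibody binding compounds printed on slides; score combines fluorescence near 667 nm and signal to noise of each spot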
# [11] = tested on: Plasmodium falciparum Sir2 (PF13_0152, Sir2A); experiment: pfSir2 binders on small-molecule microarrays, primary screen, biochemical, small-molecule microarray, 635 nm fluorescence (AID 1098); conditions: small-molecule microarray binding, fluorescence 635 nm; higher = more signal;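 also: score merges spot fluorescence intensity with its signal-to-noise ratio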
# [12] = small-molecule microarray binders of probe aDKK1, primary screen, biochemical, biotinylated probe, 635/667 nm fluorescence (AID 1099); conditions: higher = more signal;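 also: score merges 667nm spot fluorescence with signal to noise across triplicate slides; reference of the scale not given here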
# [13] = small-molecule microarray binders of probe aCHRDL2, primary screen, biochemical, biotinylated probe, 635/667 nm fluorescence (AID 1100); conditions: higher = more signal
# [14] = splicing luciferase reporter signal modulators, primary screen, spliceosome inhibition project, cell-based, HEK293, splice +/- reporter (AID 1101); conditions: luminescence, 24 h, higher = more signal, called active from +8 up or from −8 down;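 also: HEK293 cells carrying a splicing-competent luciferase reporter gene; test concentration not given here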
# [15] = target: Fibroblast growth factor 10 (Homo sapiens) (UniProt O15520); experiment: FGF10 binders on small-molecule microarrays, primary screen, biochemical, small-molecule microarray, 635 nm fluorescence (AID 1102); conditions: FGF10 binding, fluorescence 635 nm, higher = more signal
# Fibroblast growth factor 10 (Homo sapiens), sequence (O15520 whole entry, looked up): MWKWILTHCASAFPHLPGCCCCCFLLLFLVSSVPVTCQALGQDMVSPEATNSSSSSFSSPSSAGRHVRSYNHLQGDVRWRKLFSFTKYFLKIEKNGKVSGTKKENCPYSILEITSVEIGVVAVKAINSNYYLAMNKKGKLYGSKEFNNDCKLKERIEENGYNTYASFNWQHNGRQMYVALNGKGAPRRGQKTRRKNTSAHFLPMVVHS
# [16] = tested on: glycogen synthase kinase-3 (GSK3A per assay name; protocol says GSK3B); experiment: GSK3 binders on small-molecule microarrays, primary screen, biochemical, small-molecule microarray, 635 nm fluorescence, GSK3A (AID 1103); conditions: small-molecule microarray binding, fluorescence 635 nm; higher = more signal; also: the record names both GSK3A and GSK3B
# [17] = target: Epidermal growth factor receptor (Homo sapiens) (UniProt P00533); experiment: EGFR binders on small-molecule microarrays, primary screen, biochemical, small-molecule microarray, 635 nm fluorescence (AID 1104); conditions: EGFR binding, higher = more signal;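 also: score merges 667 nm emission intensity with spot signal to noise over triplicate slides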
# Epidermal growth factor receptor (Homo sapiens), sequence (P00533 whole entry, looked up): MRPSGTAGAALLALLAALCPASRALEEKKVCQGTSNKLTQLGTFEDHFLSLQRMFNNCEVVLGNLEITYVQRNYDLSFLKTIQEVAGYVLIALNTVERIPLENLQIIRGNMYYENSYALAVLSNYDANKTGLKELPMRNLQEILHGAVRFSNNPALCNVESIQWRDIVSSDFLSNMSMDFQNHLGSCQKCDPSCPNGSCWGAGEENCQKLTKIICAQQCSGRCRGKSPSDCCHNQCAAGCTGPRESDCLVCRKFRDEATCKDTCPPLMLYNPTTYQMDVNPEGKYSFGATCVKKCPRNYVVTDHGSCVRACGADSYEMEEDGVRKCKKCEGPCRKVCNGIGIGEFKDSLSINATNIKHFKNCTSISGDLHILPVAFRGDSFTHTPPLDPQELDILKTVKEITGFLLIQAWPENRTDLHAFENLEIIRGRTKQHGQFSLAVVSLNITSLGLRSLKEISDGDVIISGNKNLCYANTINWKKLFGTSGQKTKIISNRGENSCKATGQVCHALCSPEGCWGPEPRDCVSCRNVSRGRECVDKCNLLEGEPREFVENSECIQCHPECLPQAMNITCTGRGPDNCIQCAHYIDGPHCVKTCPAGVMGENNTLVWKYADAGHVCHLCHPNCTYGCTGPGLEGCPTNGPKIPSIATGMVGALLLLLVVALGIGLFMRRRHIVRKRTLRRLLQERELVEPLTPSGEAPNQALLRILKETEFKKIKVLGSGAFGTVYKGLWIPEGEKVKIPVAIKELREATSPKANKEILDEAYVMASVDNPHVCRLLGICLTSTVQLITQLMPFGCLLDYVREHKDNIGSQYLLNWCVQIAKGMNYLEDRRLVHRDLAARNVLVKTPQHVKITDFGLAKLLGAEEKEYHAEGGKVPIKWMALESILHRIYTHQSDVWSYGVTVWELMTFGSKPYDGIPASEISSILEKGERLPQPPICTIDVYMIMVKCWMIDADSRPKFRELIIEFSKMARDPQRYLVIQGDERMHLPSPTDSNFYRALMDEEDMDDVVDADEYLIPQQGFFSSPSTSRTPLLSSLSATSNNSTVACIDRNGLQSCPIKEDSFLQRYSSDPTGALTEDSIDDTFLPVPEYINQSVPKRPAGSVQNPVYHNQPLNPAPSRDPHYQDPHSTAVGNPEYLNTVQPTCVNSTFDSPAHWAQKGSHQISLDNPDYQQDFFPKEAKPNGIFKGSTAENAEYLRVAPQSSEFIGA
# [18] = target: Follistatin-related protein 3 (Homo sapiens) (UniProt O95633); experiment: FSTL3 binders on small-molecule microarrays, primary screen, biochemical, small-molecule microarray, 635 nm fluorescence (AID 1105); conditions: FSTL3 binding, higher = more signal;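 also: score merges emission near 667 nm and signal to noise per printed spot across three slides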
# Follistatin-related protein 3 (Homo sapiens), sequence (O95633 whole entry, looked up): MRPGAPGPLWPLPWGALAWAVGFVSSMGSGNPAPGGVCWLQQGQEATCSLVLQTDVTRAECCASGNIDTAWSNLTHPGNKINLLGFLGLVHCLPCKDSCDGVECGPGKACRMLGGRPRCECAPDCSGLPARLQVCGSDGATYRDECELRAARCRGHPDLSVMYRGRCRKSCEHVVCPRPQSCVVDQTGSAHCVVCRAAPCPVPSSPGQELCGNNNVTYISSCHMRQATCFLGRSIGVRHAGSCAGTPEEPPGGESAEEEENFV
# [19] = target: Dickkopf-related protein 1 (Homo sapiens) (UniProt O94907); experiment: DKK1 binders on small-molecule microarrays, primary screen, biochemical, small-molecule microarray, 635 nm fluorescence scan (AID 1106); conditions: DKK1 binding, higher = more signal;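 also: score merges emission near 667 nm with signal to noise over three replicate slides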
# Dickkopf-related protein 1 (Homo sapiens), sequence (O94907 whole entry, looked up): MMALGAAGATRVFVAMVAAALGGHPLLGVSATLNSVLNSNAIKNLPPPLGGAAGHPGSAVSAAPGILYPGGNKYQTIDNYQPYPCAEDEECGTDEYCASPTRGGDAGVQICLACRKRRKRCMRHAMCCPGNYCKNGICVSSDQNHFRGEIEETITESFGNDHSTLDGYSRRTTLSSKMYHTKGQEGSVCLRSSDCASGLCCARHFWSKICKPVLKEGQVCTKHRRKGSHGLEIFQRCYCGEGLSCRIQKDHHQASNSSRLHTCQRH
# [20] = tested on: Inhibin beta A chain (activin A); experiment: INHBA (activin A) binders on microarrays, primary screen, biochemical, small-molecule microarray, 635 nm fluorescence scan (AID 1107); conditions: small-molecule microarray binding, higher = more signal;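 also: mouse activin A protein probed at 4.33 µg/mL on printed slides; score merges bound-protein fluorescence near 667 nm with spot signal-to-noise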
SMILES,composite z-score [1],z-score [2],z-score [3],z-score [4],composite z-score [5],z-score [6],composite z-score [7],composite z-score [8],composite z-score [9],composite z-score [10],composite z-score [11],composite z-score [12],composite z-score [13],z-score [14],composite z-score [15],composite z-score [16],composite z-score [17],composite z-score [18],composite z-score [19],composite z-score [20]
NC(=O)NCC#Cc1ccc2c(c1)[C@]1(C(=O)N2)[C@H](C(=O)N2CCN(c3ncccn3)CC2)[C@H]2C(=O)O[C@H](c3ccccc3)[C@H](c3ccccc3)N2[C@@H]1c1ccc(O)cc1,1.33,0.541 (inactive),-0.281 (inactive),0.971 (inactive),0.828,-0.653 (inactive),0.109,0.517,1.08,0.0283,0.615,0.287,0.208,-0.534 (inactive),1.21,-0.0752,0.755,1.41,0.704,-0.131
[N-]=[N+]=Nc1ccccc1[C@@H]1OC(c2ccc(OCCCO)cc2)=N[C@]1(Cc1ccccc1)C(=O)O,1.56,0.85 (inactive),0.594 (inactive),1.82 (inactive),2.43,0.779 (inactive),0.106,0.522,1.05,-0.268,0.77,0.973,0.0948,-0.689 (inactive),0.747,0.655,-0.129,0.455,-0.347,1.2
COCCOC(=O)N1C(=O)[C@@]2(c3cc(C#CC4(O)CCCCCC4)ccc31)[C@H](C(=O)N1CCc3cc(OC)c(OC)cc3C1)[C@H]1C(=O)O[C@H](c3ccccc3)[C@H](c3ccccc3)N1[C@@H]2c1ccc(OCCO)cc1,1.54,1.98 (inactive),0.932 (inactive),4.4 (inactive),2.03,0.0446 (inactive),-0.0585,1.3,1.09,-0.0234,0.868,-0.208,-0.219,0.058 (inactive),0.891,1.3,0.626,1.04,0.95,0.25
C=CCOC(=O)[C@@H]1[C@H]2C(=O)O[C@H](c3ccccc3)[C@H](c3ccccc3)N2[C@H](c2ccc(OCCOC(=O)[C@@H]3C[C@@H]4C(=O)N[C@@H](CCCC[N+](C)(C)C)C(=O)N4[C@@H]3c3ccc(O)cc3)cc2)[C@@]12C(=O)Nc1ccc(I)cc12,1.53,0.954 (inactive),-1.48 (inactive),1.02 (inactive),2.21,-0.0235 (inactive),-0.103,0.989,1.07,-0.0006,0.822,-0.178,-0.18,0.527 (inactive),1.18,1.24,0.49,1.41,0.776,0.192
CC(CO)N1C(=O)[C@@H]2[C@H]3C(=O)OCC=C[C@H]3OC23C=CCN(Cn2nnc4ccccc42)C(=O)[C@@H]13 (stereo not given in full),-0.533,-0.596 (inactive),-0.225 (inactive),-0.473 (inactive),-0.444,-0.333 (inactive),-0.185,-0.746,-0.652,-0.292,0.996,-0.162,0.238,1.12 (inactive),-0.78,-0.778,-1.29,-1.13,-0.586,0.647
